Where “and” joins values, the source holds several entries; their conditions need not be identical. Equal entries are not always repeated. Among all 84,000 compounds or so, about 110 (0.13%) were called active. No stated cut-off is given here; in the data, active means inhibition above about 30% (passing the limit was not always enough); inactive means the rest. For the sample, actives were picked, then their nearest neighbours and some compounds at random. The source holds several records for some structures; these can differ, active in one and inactive in another.
System: MgrA (MarR family transcriptional regulator), Staphylococcus aureus Newman
Assay: S. aureus MgrA activity modulators, primary screen, biochemical, S. aureus Newman, fluorescence polarization (AID 602314);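 further: 0% = protein plus DNA without compound and 100% = DNA alone without protein; higher means less MgrA bound to DNA so lower polarization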
Conditions: MgrA-DNA binding, stronger effect = higher value, concentration not given here

| Structure (SMILES) | inhibition |
| --- | --- |
| NC(=O)c1c(NC(=O)c2ccccc2)sc2c1CCCC2 | 0.05% (inactive) |
| Cn1c(SCC(=O)NCc2ccc(Cl)cc2)nnc1-c1ccc(Cl)cc1 | -0.25% (inactive) |
| Cc1[nH]ncc1-c1ccccc1 | -1.4% (inactive) |
| CN(C)C(=O)Cn1c(=O)n(S(=O)(=O)c2ccccc2)c2ccccc21 | 7.3% (inactive) |
| Cc1nc2onc(OCC(=O)OCc3ccccc3)c2c(C)c1C | 0.6% (inactive) |
| O=C1/C(=C\c2cccs2)SC(=S)N1CCCC(=O)N1CCCc2ccccc21 | 2.75% (inactive) |
| OCC(O)CN(c1ccccc1)c1ccccc1 (stereo unspecified) | -1.8% (inactive) |
| O=C(N/N=C/C1CC=CCC1)c1ccccc1 (stereo unspecified) | 2.3% (inactive) |
| O=C(CN1CCN(c2cccc(Cl)c2)CC1)c1ccc(Cl)cc1 | 6.3% (inactive) |
| COc1ccc(NC(=O)Nc2ccc(N3CCOCC3)cc2)cc1 | -0.2% (inactive) |
| COC(=O)C1=Cc2cc(Cl)ccc2OC1 | 0.15% (inactive) |
| O=C(NC1CC1)C1C2C=CC3(O2)C1C(=O)N(C1CC1)C3C(=O)NC1CCCCC1 (stereo unspecified) | 0.25% (inactive) |
| c1ccc2c(c1)CCN2c1nc2ccccc2n2cnnc12 | 0.25% (inactive) |
| Cc1cc(C)cc(C(=O)OCC(=O)Nc2cccc(C(F)(F)F)c2)c1 | 3.35% (inactive) |
| COC(=O)C1=C(C)NC2=C(C(=O)CC(c3ccc(Cl)cc3)C2)C1c1ccc(OC(C)=O)c(OC)c1 (stereo unspecified) | -2.1% (inactive) |
| N=Cc1c(O)n(-c2ccccc2)c2ccccc12 | 4.8% (inactive) |
| C=CCn1cnc2c(c1=O)c1nc3ccccc3nc1n2-c1cccc(Br)c1 | 2.4% (inactive) |
| COC(=O)c1ccc(C2NN=C(c3ccccc3)S2)cc1 (stereo unspecified) | 2.7% (inactive) |
| CCOC(=O)CC1=C(C(=O)OCC)C(c2c(F)cccc2Cl)C(C#N)=C(N)O1 (stereo unspecified) | 0.2% (inactive) |
| Cc1cccc(OCC(=O)N2CCc3ccccc32)c1 | 0.6% (inactive) |
| COc1ccc(C)c2c1CCCC2=O | -1.4% (inactive) |
| O=S(=O)(c1ccc(Cl)cc1)N1CCCN(Cc2ccc(Cl)cc2Cl)CC1 | 1% (inactive) |
| CC(C)c1ccc(NC(=O)CN2N=C(c3ccc(Cl)cc3)CCC2=O)cc1 | 0.65% (inactive) |
| Cc1ccc(NC2SC(=O)NC2=O)cc1 (stereo unspecified) | 1.7% (inactive) |

| Structure (SMILES) | inhibition |
| --- | --- |
| O=C(c1cnn2c(C(F)F)cc(-c3ccccc3)nc12)N1CCCC1 | -0.35% (inactive) |
| COc1cccc(CC(=O)Nc2ccc(-c3csc(C)n3)cc2)c1 | -0.65% (inactive) |
| CC(=O)Nc1ccc(-c2nnc(-c3ccco3)o2)cc1 | -3.3% (inactive) |
| Cc1ccccc1Cn1nnc(-c2ccncc2)n1 | -3.5% (inactive) |
| COc1ccccc1N1C(=O)NC(=O)/C(=C/c2cn(C(C)=O)c3ccccc23)C1=O | 10.3% (inactive) |
| COc1ccc(CCN(Cc2cc3cc4c(cc3[nH]c2=O)OCO4)C(=O)c2ccncc2)cc1OC | 2.6% (inactive) |
| O=C(c1ccc(Br)cc1)c1cc2cc(Br)cc(Br)c2o1 | 1.1% (inactive) |
| CC[n+]1c(C)n(-c2ccccc2)c2ccc(N)cc21 | 1.45% (inactive) |
| CC(C)(C)c1c[n+](-c2ccccc2)c2n1CCS2 | 0.1% (inactive) |
| CCOC(=O)c1cccn1-c1ncc(C(F)(F)F)cc1Cl | -1.2% (inactive) |
| O=C1CCCN1c1ccc(OC(F)(F)F)cc1 | -1.5% (inactive) |
| COc1ccc2nc(SCC(=O)c3ccc(Cl)c(Cl)c3)[nH]c2c1 | -2.6% (inactive) |
| CC/C(=N\OC(=O)c1cccs1)c1ccc(-c2ccccc2F)cc1 | 4.4% (inactive) |
| CC1CN(S(=O)(=O)c2ccc3c4c(cccc24)C(=O)N3)CC(C)O1 (stereo unspecified) | 0.25% (inactive) |
| CC(=O)N1N=C(c2c(-c3ccccc3)c3cc(Cl)ccc3[nH]c2=O)CC1c1cccc(Br)c1 (stereo unspecified) | -1.4% (inactive) |
| CSc1nsc(SCC(=O)OC2CC(C)CCC2C(C)C)n1 (stereo unspecified) | 0.7% (inactive) |
| CC12CC[C@H](CC1=O)C2(C)C | 0.7% (inactive) |
| CCN(CC)S(=O)(=O)c1cc2c3c(c1)c(C)cc(=O)n3CCC2 | 0.85% (inactive) |
| COC(=O)c1cccnc1NC(=S)NC(C)C | 3.15% (inactive) |
| CCOC(=O)c1sc(NC(C)=O)c(C#N)c1C | -2.1% (inactive) |
| O=c1[nH]nc(-c2ccccc2)[nH]1 | -1.6% (inactive) |
| O=C(c1ccco1)N1CCN(c2cnn(-c3ccccc3)c(=O)c2Cl)CC1 | -0.95% (inactive) |
| O=C(Nc1ccccc1C(=O)N1CCCC1)Oc1ccccc1 | -0.95% (inactive) |
| CC(C)(C)c1ccc(NC(=O)COC(=O)c2ccc(F)cc2F)cc1 | 4.8% (inactive) |

| Structure (SMILES) | inhibition |
| --- | --- |
| CCCCOc1ccc(C2=N/C(=C\c3cc(OC)c(OC)cc3OC)C(=O)O2)cc1 | -1.1% (inactive) |
| Cc1cc(C)c(C(=O)N2CCCCC2C)c(C)c1 (stereo unspecified) | -0.7% (inactive) |
| CCN(C(=O)c1cccs1)c1cccc2ccccc12 | -1.8% (inactive) |
| CCn1c(=O)c2ccccc2n(CC(=O)c2ccc(C)cc2)c1=O | -1.25% (inactive) |
| O=C(Nc1ccccc1)OCC12COC(c3ccccc3)N1C(c1ccccc1)OC2 (stereo unspecified) | -1.5% (inactive) |
| O=[N+]([O-])c1ccc(Oc2cccc(Cl)c2)nc1 | -0.6% (inactive) |
| COc1ccccc1Nc1n[nH]c(=S)n1C(=O)c1cccs1 | 2.9% (inactive) |
| S=C(Nc1ccc2[nH]ccc2c1)NC1CC2C=CC1C2 (stereo unspecified) | -0.05% (inactive) |
| CCOc1ccc(CC(C(=O)O)C(=O)O)cc1 | 0.1% (inactive) |
| COc1cccc(CNn2cn[nH]c2=S)c1OCc1ccccc1 | 0.8% (inactive) |
| CCN(CC)C(=O)CSc1nc2ccccc2cc1C | 0.6% (inactive) |
| c1ccc(CNC2C3CC4CC(C3)CC2C4)nc1 (stereo unspecified) | -6% (inactive) |
| O=C(CCSc1ccc(Cl)cc1)Nc1ccc(F)c(F)c1F | 0.15% (inactive) |
| CCCn1nnnc1NC(=S)NC(=O)c1cc2ccccc2o1 | 3.35% (inactive) |
| CCN(CC)C(=O)Cc1cc(OC)c(OC)cc1Br | 3.35% (inactive) |
| CCOC(=O)C1CCCN(c2c3c(nc4cc(-c5ccc(C)cc5)nn24)CCC3)C1 (stereo unspecified) | -2.15% (inactive) |
| O=c1c2c3c(sc2ncn1Cc1nn[nH]n1)CCCC3 | -0.2% (inactive) |
| NCC1(N2CCCCC2)CCCCC1 | -1.35% (inactive) |
| CCCN(c1ccc(C)cc1)c1nc(=O)c2cccnc2s1 | 0.75% (inactive) |
| COC(=O)COc1ccccc1C#N | 0.4% (inactive) |
| COc1cc(C)nc(NN)n1 | 2.8% (inactive) |
| C=CCNC(=O)c1cc(-c2ccccc2O)on1 | 0.8% (inactive) |
| N=C1/C(=C/c2ccc(SCc3ccccc3)o2)C(=O)N=C2SC=CN12 | 1.55% (inactive) |
| O=C(NN=c1c(=O)c2ccccc2c1=O)c1ccncc1 | 1.9% (inactive) |

| Structure (SMILES) | inhibition |
| --- | --- |
| COc1ccc(Nc2nc(Cl)nc(NCCN3CCOCC3)n2)c(OC)c1 | 0.3% (inactive) |
| CCOc1ccc(NC(=O)c2cc(-c3ccc(OC)c(OC)c3)nc3ccccc23)c([N+](=O)[O-])c1 | -1.4% (inactive) |
| Nc1cc(C(=O)OCC(=O)NC2CCCCCC2)ccc1Cl | -0.65% (inactive) |
| COc1ccccc1NC(=O)C1CC(=O)N(CCc2ccccc2)C(=Nc2ccccc2)S1 (stereo unspecified) | 0.9% (inactive) |
| Cc1cccc(NC(=O)c2cn(-c3ccccc3)nc2-c2cccnc2)c1 | -3% (inactive) |
| CC[N+](C)(CC)CCC[n+]1c(-c2ccccc2)c2cc(N)ccc2c2ccc(N)cc21 | 104% (active) and 0.85% (inactive) |
| CC1=C(C(=O)OCCOC(C)C)C(c2ccccc2OCc2ccccc2)NC(=O)N1 (stereo unspecified) | -4.9% (inactive) |
| Cc1ccc(Nc2cc([Se]c3ccccc3)c(N)c3c2C(=O)c2ccccc2C3=O)cc1 | -3.2% (inactive) |
| COc1cccc(O)c1C(=O)NCC(=O)O | -1.1% (inactive) |
| Cc1ccc2cc(C#N)c(SCC(=O)Nc3ccccc3)nc2c1 | -0.85% (inactive) |
| Cc1ccc(C(=O)[C@@H]2[C@@H](C(C)(C)C)C(C#N)(C#N)[C@@]3(C)C=Cc4ccccc4N23)cc1 | -0.85% (inactive) |
| O=C(O)C1C2CCC(C2)C1C(=O)NCCCN1CCCC1=O (stereo unspecified) | 1.45% (inactive) |
| COc1ccc(C(=O)COC2=C(C#N)C3(CCCC3)C(C#N)C(=S)N2)cc1OC (stereo unspecified) | -1.5% (inactive) |
| CCc1cccc(CC)c1N1C(=O)CC(Sc2ccccc2N)C1=O (stereo unspecified) | 1.1% (inactive) |
| CC(C)C(=O)N=C1SC2CS(=O)(=O)CC2N1CCc1ccccc1 (stereo unspecified) | 0.45% (inactive) |
| CC(NC(=S)Nc1ccc(S(N)(=O)=O)cc1)c1ccc2c(c1)OCO2 (stereo unspecified) | 0.45% (inactive) |
| CCN(CC)CCCN1C(=O)C2C3C=CC(C2C1=O)C1C2C(=O)N(CCCN(CC)CC)C(=O)C2C31 (stereo unspecified) | 0.8% (inactive) |
| O=C(O)c1ccccc1Cc1cccs1 | -3.8% (inactive) |
| O=C(O)CNC(=O)c1ccc(Cl)c(Cl)c1 | -1.25% (inactive) |
| O=C1NC(=S)N(c2ccc(Br)cc2)C(=O)/C1=C/c1ccsc1 | 24.2% (inactive) |
| C=CCn1c(=O)c(C(=O)NCC2CCCN2CC)c(O)c2cc(OC)c(OC)cc21 (stereo unspecified) | -0.05% (inactive) |
| CCCc1c(C)nc2c(C)cccc2c1SCCC(=O)O | 0% (inactive) |
| Cc1ccc(C(=O)OCC2OC(C#N)CC2OC(=O)c2ccc(C)cc2)cc1 (stereo unspecified) | -3.65% (inactive) |
| Nc1ccccc1C(=O)Nc1ccc(Cl)cc1 | -1.3% (inactive) |

— PubChem BioAssay AID602314 (ICCB-Longwood Screening Facility, Harvard Medical School, 2012)
